TGFb inhibitor = qHTS for Inhibitors of TGF-b; Potency, µM (doses to about 46.1 µM), for the others: at the highest dose activity, negative = inhibition, usual class: inhibitors; HepG2 CAGA-GFP TGF-b/SMAD3 reporter, GFP fluorescence, 18 h; TGF-beta stimulated, 500 pg/mL final; hit rate 1.2% among 410,000; also: % is scaled to controls: 0 for no effect and ±100 for the full control effect; nearly all actives have a fitted effect of over 65% in size
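Cell-based qHTS in HEPG2 carrying a CAGA-GFP Smad reporter; compounds added before 500 pg/mL final TGF-beta, 18 h incubation at 37 degrees C, GFP fluorescence quantified per cell by imaging cytometry.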
ATXN2 expr inh = Primary qHTS for Inhibitors of ATXN expression; HEK-293 ATXN2-luciferase reporter, luminescence, 24 h; Potency, µM (highest dose often 57 µM), for inactives: top-dose activity change, negative = inhibition, usual class: inhibitors; hit rate 0.72% among 360,000; also: % is scaled to controls: 0 for no effect and ±100 for the full control effect; nearly all actives have a fitted effect of over 55% in size
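ATXN2-luciferase reporter cells (luciferase flanked by upstream and downstream ATXN2 gene portions) were treated 24 h at 37 °C with compounds at up to 57 uM. SteadyGlo luminescence gave expression; GF-AFC fluorescence gave viability.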
HepG2 tox = qHTS for Inhibitors of TGF-b: Cytotox Counterscreen; HepG2 CAGA-GFP viability, ATP luminescence, 18 h; Potency, µM (titrated, usually from 46.1 µM), for the others: top-dose activity change, negative = cytotoxicity, usual class: cytotoxic; hit rate 0.76% among 410,000
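CellTiter-Glo luminescence gave cytotoxicity after 18 hours at 37 degrees C. The cells were HepG2 CAGA-GFP in 1% FBS DMEM, stimulated with 500 pg/mL TGF-beta after compound addition. %Activity was normalised to no-cell wells (complete cell-killing) and DMSO (no toxicity), and curves were fitted and classified.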
S2 tox = Viability Counterscreen for Primary qHTS for Inhibitors of ATXN expression. hit rate 0.49% among 400,000. Potency, µM (doses to about 56.7 µM), actives largely listed as cytotoxic. AID 651635, 2014. S2 cells (HEK-293 line with an ATXN2-luciferase reporter) viability, CellTiter-Fluor protease fluorescence, 24 h; also: nearly all actives have a fitted effect of over 40% in size
TDP1 cell noCPT = qHTS for Inhibitors of human tyrosyl-DNA phosphodiesterase 1 (TDP1): qHTS in cells in absence of CPT; DT40 Tdp1-/- hTDP1 cells, no CPT, ATP luminescence, 48 h; Potency, µM (titrated, usually from 46.2 µM), for inactives: at the top dose activity change, negative = growth inhibition, actives largely listed as inhibitors; hit rate 15% among 420,000; AID 686978, 2013; also: % is scaled to controls: 0 for no effect and ±100 for the full control effect; nearly all actives have a fitted effect of over 55% in size
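Camptothecin absent (DMSO only). Human TDP1-complemented DT40 knockout cells, 400 cells/well, 37 °C for minimum 48 hr; ATP measured via CellTiter-Glo, 30 min dark incubation, luminescence.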
TDP1 cell CPT = qHTS for Inhibitors of human tyrosyl-DNA phosphodiesterase 1 (TDP1): qHTS in cells in presence of CPT. chicken DT40 Tdp1-/-;hTDP1 cells + 20 nM CPT, ATP luminescence, 48 h. hit rate 12% among 420,000. AID 686979, 2013. Potency, µM (doses to about 46.2 µM), without a hit: at the top dose activity change, negative = growth inhibition, most hits filed as inhibitors; also: % is scaled to controls: 0 for no effect and ±100 for the full control effect; nearly all actives have a fitted effect of over 55% in size
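Chicken DT40 Tdp1-/- cells complemented with human TDP1, 400 cells/well, exposed to compounds plus 20 nM camptothecin for at least 48 h at 37 C; viability read as ATP content by CellTiter-Glo luminescence.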
The depositor's hits bear a star; i = inactive; ? = inconclusive; . = no result given. In the library only some 17% were active in any assay of this set; here they are far more common. Calls follow the shape of the dose curve; as a rule, active = well fitted curve in the direction sought with a large enough effect; inconclusive = small, poorly fitted or top-dose-only effect, or another doubt; inactive = no such curve, though single readings can be large; an effect the other way counts as inactive or inconclusive. Potency is read from the fitted curve at half-maximal effect.

SMILES	TGFb inhibitor	ATXN2 expr inh	HepG2 tox	S2 tox	TDP1 cell noCPT	TDP1 cell CPT
Cc1cc(N2CCCCC2)nc2ccc(NC(=O)/C=C/c3ccccc3OC(C)C)cc12	17.2%	.	4.3%	.	10.3µM*	7.31µM*
Cc1ccc(S(=O)(=O)c2nc(S(=O)(=O)c3ccccc3)sc2NCCCOC(C)C)cc1	4.3%	3.9%	8.4%	i	11.6µM*	?
COc1cccc(-c2cc(C(F)(F)F)nc(-n3cc(C)cn3)n2)c1	-22.3%	.	-13.1%	i	16.4µM*	14.6µM*
O=C(c1ccc(Oc2cc(Cl)cc(Cl)c2)o1)N1CCCCC1	-15.4%	.	-7.8%	i	-3.2%	-14.3%
S=C(Cc1ccccc1)Nc1ccccc1	-2.2%	-16.1%	-0.2%	i	-7.1%	-27.2%
O=C(NCCc1csc(-c2cccc(F)c2)n1)c1cccs1	-6.1%	-35.1%	-32.0%	i	16.4µM*	?
CCc1ccc(CC)c(S(=O)(=O)Nc2ccc(O)c(C(=O)O)c2)c1	-8.4%	0.3%	-16.8%	i	-2.1%	-21.3%
O=C(Cc1ccc(F)cc1)Nc1nnc(-c2ccc(F)cc2)o1	-21.1%	-5.9%	-15.2%	i	?	23.1µM*
Cc1ccsc1C(=O)NCc1ccc(F)cc1	4.1%	17.1%	-14.8%	i	4.6%	2.5%
Cc1ccc(O)c(C(=O)CC(=O)c2cccc(F)c2)c1	-26.4%	-9.8%	-44.4%	i	2.59µM*	2.31µM*
CCn1cc(CNC(=O)c2cc(-c3ccc(C)c(C)c3)nc3ccccc23)c(C)n1	-17.4%	4.2%	-23.8%	i	16.4µM*	14.6µM*
Cc1cc(C)c(-n2c(C)cc(/C=C3/NC(=O)NC3=O)c2C)c(C)c1	1.7%	-0.1%	-23.4%	?	14.6µM*	?
COc1ccc(-n2nc3c(N4CCC(C(=O)NCc5ccco5)CC4)nnc(C)c3c2C)cc1	?	.	-7.6%	i	?	?
CCOc1ccc(CCNC(=O)c2cc3cc4cc(OC)ccc4nc3s2)cc1OCC	-16.0%	12.0%	-12.4%	i	?	?
Cc1ccc2nsnc2c1NC(=O)c1ccc([N+](=O)[O-])o1	?	-15.5%	-24.5%	i	23.1µM*	?
Cc1cccc(C(=O)Nc2nc3c(s2)CCCC3)c1	?	.	-12.0%	.	18.4µM*	?
COC(=O)c1c(SCC(=O)Nc2cccc(Cl)c2C)[nH]c2ccccc2c1=O	-1.5%	8.8%	-2.6%	i	?	23.1µM*
CCn1c(SCc2nc(-c3ccccc3)no2)nnc1-c1cccs1	-0.7%	5.3%	1.6%	i	-26.2%	?
COc1ccc(S(=O)(=O)N2CCN(CCCOc3ccc(F)cc3)CC2)cc1OC	-21.8%	-38.8%	-17.0%	i	20.6µM*	?
CCOC(=O)c1sc(NC(=O)CSc2nnc(Cc3ccccc3)o2)c(C#N)c1C	-9.9%	-0.5%	3.8%	i	16.4µM*	11.6µM*
CC1NC(=O)COC1c1ccccc1 (stereo unspecified)	-8.6%	.	-14.8%	i	0.8%	21.0%
O=C(c1cc(COc2ccc(F)cc2Cl)on1)N1CCCCC1c1cccnc1 (stereo unspecified)	?	?	-13.5%	i	13µM*	16.4µM*
Cc1ccc(Cl)cc1N1CCN(C(=O)Cc2ccc(-n3c(=O)[nH]c4ccsc4c3=O)cc2)CC1	0.0%	-17.5%	-29.3%	i	?	?
CCC(CC)CN1C(Nc2ccccc2)=NC[C@@H]1CC(C)C	-12.8%	-3.1%	-6.7%	?	?	?
Cc1nnc(SCC(=O)Nc2sc3c(c2C#N)CCCC3)[nH]c1=O	?	-23.2%	-32.7%	i	-21.2%	4.3%
SMILES	TGFb inhibitor	ATXN2 expr inh	HepG2 tox	S2 tox	TDP1 cell noCPT	TDP1 cell CPT
CCc1ccc(CNC(=O)C2CCCN(S(=O)(=O)c3ccc4c(ccn4C)c3)C2)cc1 (stereo unspecified)	?	-29.9%	-29.9%	?	14.6µM*	20.6µM*
Cc1ccc(C)c(OCC(O)CN2C(C)CCCC2C)c1 (stereo unspecified)	-0.1%	-14.9%	-48.6%	i	?	23.1µM*
Cc1cccc(C)c1NC(=O)CN(C)C(=O)c1ccc(OCc2ccccc2)cc1	6.9%	.	-4.5%	i	?	?
CCOC(=O)c1ccc(NC(=O)C2CCCN(S(=O)(=O)c3cnc[nH]3)C2)cc1 (stereo unspecified)	-5.8%	1.7%	-16.8%	i	-5.0%	0.8%
CCOc1ccc2[nH]c(SCC(=O)OC)c([N+](=O)[O-])c2c1	10.5%	8.8%	-25.3%	i	4.61µM*	6.51µM*
CC1(C(=O)NS(=O)(=O)c2cccc(Cl)c2)CCN1C(=O)c1ccccc1CCc1ccccc1 (stereo unspecified)	1.7%	-10.4%	-36.1%	?	?	?
CCc1ccccc1NC(=O)C1CCCN(c2cnccn2)C1 (stereo unspecified)	-21.4%	-1.7%	-22.4%	i	7.2%	-16.0%
CN1CCN(CCCNC(=O)c2cc3c(-c4ccc(Cl)cc4)nn(C)c3s2)CC1	-5.7%	4.2%	-32.9%	i	?	5.8%
O=C1NC(=S)NC1Cc1ccc(O)cc1 (stereo unspecified)	18.7%	-3.7%	7.2%	i	-7.6%	-5.5%
Oc1[nH]c2ccccc2c1N=NC(=S)NCC1CCCO1 (stereo unspecified)	-9.0%	?	-8.9%	i	?	?
COc1ccc(CCNS(=O)(=O)c2ccc(N3CCCCS3(=O)=O)cc2)cc1	?	-21.4%	-12.2%	i	20.6µM*	23.1µM*
COc1ccc(C2c3c(n(C)c4ccccc34)C(=O)N2CC(=O)Nc2ccc(Cl)cc2)cc1 (stereo unspecified)	2.51µM*	.	-28.6%	.	?	18.4µM*
COCCNC(=O)c1cc2nc(-c3ccc(F)cc3)cc(C(F)(F)F)n2n1	30.1%	12.7%	2.8%	i	7.8%	1.5%
Cc1ccccc1CCNC(=O)c1cc2cc(S(=O)(=O)N3CCCCC3)ccc2n1C	-12.7%	.	-14.7%	.	18.4µM*	10.3µM*
COCC(=O)N(Cc1ccccc1)c1ccccn1	0.0%	2.7%	2.5%	i	-10.1%	4.5%
Cn1nccc1/C=C(/C#N)S(=O)(=O)c1ccccc1	3.8%	1.3%	-13.9%	i	?	23.1µM*
S=C1SCN(CCc2ccccc2)CN1CCc1ccccc1	?	.	-11.8%	?	18.4µM*	?

Bioassay records as filed in PubChem BioAssay.
